Results reported in article PMC7862700, “An all-to-all approach to the identification of sequence-specific readers for epigenetic DNA modifications on cytosine”.

Columns and labels:
Assay in all cases: DAPPL (digital affinity profiling via proximity ligation, sequencing); 10 mM Tris-HCl pH 7.5, 50 mM NaCl, 1 mM DTT, 4% glycerol, room temperature, 30 min; GST-TFs on glutathione beads, 16-mer random dsDNA library, 0.1% formaldehyde crosslink after washing; high values mean tight binding
FLI1 = target: T1, FLI1 (Homo sapiens, UniProt Q01543 1-452); settings: protein: recombinant; tags: N-terminal GST; dsDNA, one strand shown
T1 sequence: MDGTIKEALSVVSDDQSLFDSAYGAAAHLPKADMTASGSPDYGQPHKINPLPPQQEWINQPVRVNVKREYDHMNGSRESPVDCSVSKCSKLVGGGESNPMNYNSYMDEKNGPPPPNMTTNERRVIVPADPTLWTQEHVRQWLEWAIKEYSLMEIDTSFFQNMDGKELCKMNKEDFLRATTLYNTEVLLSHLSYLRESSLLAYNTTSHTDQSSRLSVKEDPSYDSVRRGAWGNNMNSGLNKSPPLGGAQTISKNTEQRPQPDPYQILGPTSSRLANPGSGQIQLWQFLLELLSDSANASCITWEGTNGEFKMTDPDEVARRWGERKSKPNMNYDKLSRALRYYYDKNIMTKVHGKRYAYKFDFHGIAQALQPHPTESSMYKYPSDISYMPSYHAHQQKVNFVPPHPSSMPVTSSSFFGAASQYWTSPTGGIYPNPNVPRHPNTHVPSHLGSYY
In short: (§1)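 GST fusions of human transcription factors were expressed in yeast and captured with glutathione beads. Once given DNA barcodes and pooled alongside a tag-only sample, they were incubated for 30 min at room temperature with 200 nmole of a random double-stranded 16-mer DNA library in Tris/NaCl/DTT/glycerol buffer, then washed, crosslinked (0.1% formaldehyde), proximity-ligated, PCR-amplified and sequenced on an Illumina NextSeq500. The binding signal of each hexamer is its read frequency for a factor divided by its frequency for the tag-only sample.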

ELK1 = target: T2, ELK1 (Homo sapiens, UniProt P19419 1-428); settings: protein: recombinant; tags: N-terminal GST; dsDNA, one strand shown
T2 sequence: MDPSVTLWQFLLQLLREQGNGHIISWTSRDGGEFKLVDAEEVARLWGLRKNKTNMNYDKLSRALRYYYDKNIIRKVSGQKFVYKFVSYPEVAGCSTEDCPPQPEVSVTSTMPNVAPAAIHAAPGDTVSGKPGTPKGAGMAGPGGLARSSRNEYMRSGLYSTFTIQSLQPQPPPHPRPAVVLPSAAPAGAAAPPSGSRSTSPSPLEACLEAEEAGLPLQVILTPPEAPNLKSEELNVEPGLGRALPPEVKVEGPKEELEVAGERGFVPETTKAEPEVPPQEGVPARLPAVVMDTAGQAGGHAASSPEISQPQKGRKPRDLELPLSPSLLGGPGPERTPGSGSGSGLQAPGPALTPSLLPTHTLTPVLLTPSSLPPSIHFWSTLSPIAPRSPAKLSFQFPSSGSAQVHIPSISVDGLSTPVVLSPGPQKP
In short: as §1

GABPA = target: T3, GABPA (Homo sapiens, UniProt Q06546 1-454); settings: protein: recombinant; tags: N-terminal GST; dsDNA, one strand shown
T3 sequence: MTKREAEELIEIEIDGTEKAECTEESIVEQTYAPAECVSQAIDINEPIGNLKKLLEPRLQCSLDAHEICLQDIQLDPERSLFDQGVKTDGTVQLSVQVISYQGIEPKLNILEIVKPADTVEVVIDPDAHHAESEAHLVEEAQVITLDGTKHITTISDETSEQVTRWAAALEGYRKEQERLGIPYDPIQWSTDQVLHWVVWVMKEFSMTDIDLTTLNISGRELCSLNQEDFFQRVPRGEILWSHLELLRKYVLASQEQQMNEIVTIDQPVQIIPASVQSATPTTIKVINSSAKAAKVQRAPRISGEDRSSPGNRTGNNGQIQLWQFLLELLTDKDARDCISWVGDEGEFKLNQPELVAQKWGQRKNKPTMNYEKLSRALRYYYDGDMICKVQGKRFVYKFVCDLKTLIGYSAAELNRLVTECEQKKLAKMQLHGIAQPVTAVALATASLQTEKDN
In short: as §1

ERG = target: T4, ERG (Homo sapiens, UniProt P11308 1-479); settings: protein: recombinant; tags: N-terminal GST; dsDNA, one strand shown
T4 sequence: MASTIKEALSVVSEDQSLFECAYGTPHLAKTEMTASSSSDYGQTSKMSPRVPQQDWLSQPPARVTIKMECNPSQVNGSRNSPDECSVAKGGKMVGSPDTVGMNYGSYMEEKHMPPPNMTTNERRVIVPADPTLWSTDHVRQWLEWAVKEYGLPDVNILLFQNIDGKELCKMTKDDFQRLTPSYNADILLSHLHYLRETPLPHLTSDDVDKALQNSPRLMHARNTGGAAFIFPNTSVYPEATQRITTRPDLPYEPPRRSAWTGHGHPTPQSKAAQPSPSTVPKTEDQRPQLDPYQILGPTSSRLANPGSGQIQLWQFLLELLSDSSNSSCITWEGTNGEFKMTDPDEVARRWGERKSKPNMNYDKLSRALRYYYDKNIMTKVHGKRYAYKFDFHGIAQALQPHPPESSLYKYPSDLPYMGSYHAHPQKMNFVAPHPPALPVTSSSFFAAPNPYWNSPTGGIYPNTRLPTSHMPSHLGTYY
In short: as §1

ELF1 = ELF1 (Homo sapiens, UniProt P32519 1-619); settings: protein: recombinant; tags: N-terminal GST; dsDNA, one strand shown
ELF1, sequence (P32519 whole entry): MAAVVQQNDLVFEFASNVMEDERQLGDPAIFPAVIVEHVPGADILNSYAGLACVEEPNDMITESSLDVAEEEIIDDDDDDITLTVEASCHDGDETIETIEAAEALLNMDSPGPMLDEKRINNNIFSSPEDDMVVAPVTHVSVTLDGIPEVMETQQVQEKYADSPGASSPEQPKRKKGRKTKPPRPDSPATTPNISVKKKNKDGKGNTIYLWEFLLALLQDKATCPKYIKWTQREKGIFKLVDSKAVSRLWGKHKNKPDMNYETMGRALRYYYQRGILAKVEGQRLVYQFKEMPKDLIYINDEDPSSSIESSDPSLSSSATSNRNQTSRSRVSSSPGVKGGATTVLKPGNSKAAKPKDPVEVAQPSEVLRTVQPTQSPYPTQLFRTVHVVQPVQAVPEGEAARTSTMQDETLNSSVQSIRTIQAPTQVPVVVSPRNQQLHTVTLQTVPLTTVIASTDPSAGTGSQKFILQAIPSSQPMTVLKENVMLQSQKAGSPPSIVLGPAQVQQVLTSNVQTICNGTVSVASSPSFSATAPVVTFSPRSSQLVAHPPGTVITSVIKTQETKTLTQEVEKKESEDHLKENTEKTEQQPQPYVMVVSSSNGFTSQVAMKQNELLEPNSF
In short: as §1

EHF = target: T5, EHF (Homo sapiens, UniProt Q9NZC4 1-300); settings: protein: recombinant; tags: N-terminal GST; dsDNA, one strand shown
T5 sequence: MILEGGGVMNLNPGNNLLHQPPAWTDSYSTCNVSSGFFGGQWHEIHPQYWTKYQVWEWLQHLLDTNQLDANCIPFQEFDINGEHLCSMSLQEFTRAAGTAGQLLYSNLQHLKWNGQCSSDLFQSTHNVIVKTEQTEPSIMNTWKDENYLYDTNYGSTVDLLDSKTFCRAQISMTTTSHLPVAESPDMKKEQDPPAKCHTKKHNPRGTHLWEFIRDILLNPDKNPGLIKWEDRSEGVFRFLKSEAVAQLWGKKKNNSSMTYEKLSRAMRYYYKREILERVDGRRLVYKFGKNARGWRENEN
In short: as §1

SPI1 = SPI1 (Homo sapiens, UniProt P17947 1-270); settings: protein: recombinant; tags: N-terminal GST; dsDNA, one strand shown
In short: as §1

SPIB = SPIB (Homo sapiens, UniProt Q01892 1-262); settings: protein: recombinant; tags: N-terminal GST; dsDNA, one strand shown
SPIB, sequence (Q01892 whole entry): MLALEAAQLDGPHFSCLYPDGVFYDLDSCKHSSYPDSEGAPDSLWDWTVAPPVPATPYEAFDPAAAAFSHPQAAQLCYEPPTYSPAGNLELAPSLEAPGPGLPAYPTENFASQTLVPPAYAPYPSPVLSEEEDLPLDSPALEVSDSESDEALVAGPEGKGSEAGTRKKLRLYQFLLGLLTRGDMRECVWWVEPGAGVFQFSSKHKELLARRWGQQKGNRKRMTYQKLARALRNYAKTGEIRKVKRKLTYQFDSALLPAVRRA
In short: as §1

ELK3 = target: T6, ELK3 (Homo sapiens, UniProt P41970 1-407); settings: protein: recombinant; tags: N-terminal GST; dsDNA, one strand shown
T6 sequence: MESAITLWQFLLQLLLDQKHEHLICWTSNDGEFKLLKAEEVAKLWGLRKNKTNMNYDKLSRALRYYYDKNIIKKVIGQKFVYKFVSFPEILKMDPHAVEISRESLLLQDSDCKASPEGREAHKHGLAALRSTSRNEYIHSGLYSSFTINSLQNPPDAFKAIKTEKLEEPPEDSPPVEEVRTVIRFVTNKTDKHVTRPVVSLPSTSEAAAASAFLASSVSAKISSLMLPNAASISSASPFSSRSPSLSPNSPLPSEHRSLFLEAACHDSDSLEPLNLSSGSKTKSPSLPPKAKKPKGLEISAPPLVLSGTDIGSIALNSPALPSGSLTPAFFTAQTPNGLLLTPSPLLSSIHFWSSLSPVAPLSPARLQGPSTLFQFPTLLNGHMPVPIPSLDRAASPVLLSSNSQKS
In short: as §1

FEV = target: T7, FEV (Homo sapiens, UniProt Q99581 1-238); settings: protein: recombinant; tags: N-terminal GST; dsDNA, one strand shown
T7 sequence: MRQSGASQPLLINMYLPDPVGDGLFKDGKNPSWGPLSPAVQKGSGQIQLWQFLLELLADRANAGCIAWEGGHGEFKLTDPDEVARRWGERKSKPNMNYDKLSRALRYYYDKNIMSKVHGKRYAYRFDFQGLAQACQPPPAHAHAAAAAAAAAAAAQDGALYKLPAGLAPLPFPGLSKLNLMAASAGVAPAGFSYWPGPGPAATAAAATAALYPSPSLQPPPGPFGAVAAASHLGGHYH
In short: as §1

ETV5 = ETV5 (Homo sapiens, UniProt P41161 1-510); settings: protein: recombinant; tags: N-terminal GST; dsDNA, one strand shown
ETV5, sequence (P41161 whole entry): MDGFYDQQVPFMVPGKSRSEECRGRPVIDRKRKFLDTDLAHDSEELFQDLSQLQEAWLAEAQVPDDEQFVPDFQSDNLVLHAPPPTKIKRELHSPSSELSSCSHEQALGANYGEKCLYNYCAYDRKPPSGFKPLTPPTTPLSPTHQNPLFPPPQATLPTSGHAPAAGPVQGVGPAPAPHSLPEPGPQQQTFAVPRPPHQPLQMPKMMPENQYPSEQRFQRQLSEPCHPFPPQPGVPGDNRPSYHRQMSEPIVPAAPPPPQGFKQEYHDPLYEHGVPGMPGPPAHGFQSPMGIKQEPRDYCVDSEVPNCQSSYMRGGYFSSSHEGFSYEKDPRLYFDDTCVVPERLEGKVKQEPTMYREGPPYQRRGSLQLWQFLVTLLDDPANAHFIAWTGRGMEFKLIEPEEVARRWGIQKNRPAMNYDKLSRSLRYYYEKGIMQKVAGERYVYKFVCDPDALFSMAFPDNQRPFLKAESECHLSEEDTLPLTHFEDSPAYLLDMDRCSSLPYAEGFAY
In short: as §1

HSF1 = HSF1 (Homo sapiens, UniProt Q00613 1-529); settings: protein: recombinant; tags: N-terminal GST; chain copies: 3; dsDNA, one strand shown
HSF1, sequence (Q00613 whole entry): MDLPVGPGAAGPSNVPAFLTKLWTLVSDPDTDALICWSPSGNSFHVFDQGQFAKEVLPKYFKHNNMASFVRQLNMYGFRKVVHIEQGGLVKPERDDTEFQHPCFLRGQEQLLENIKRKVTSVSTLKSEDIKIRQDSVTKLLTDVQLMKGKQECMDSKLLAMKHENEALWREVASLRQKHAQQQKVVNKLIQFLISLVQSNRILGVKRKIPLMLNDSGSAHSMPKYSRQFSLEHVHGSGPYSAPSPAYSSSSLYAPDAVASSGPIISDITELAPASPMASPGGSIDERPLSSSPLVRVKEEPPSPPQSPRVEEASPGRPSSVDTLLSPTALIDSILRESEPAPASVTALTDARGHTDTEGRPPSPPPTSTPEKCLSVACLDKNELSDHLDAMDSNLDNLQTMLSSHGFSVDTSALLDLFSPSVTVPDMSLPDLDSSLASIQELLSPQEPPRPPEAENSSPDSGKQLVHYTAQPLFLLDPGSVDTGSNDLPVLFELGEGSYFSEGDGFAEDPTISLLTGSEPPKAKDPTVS
In short: as §1

SPIC = target: T8, SPIC (Homo sapiens, UniProt Q8N5J4 1-248); settings: protein: recombinant; tags: N-terminal GST; dsDNA, one strand shown
T8 sequence: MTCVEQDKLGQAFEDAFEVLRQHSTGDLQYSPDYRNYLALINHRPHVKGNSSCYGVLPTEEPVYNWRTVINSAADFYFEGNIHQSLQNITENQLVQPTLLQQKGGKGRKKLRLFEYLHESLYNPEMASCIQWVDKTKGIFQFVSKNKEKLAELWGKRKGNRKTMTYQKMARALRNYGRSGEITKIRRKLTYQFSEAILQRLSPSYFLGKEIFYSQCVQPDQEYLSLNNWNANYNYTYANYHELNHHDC
In short: as §1

ELF4 = ELF4 (Homo sapiens, UniProt Q99607 1-663); settings: protein: recombinant; tags: N-terminal GST; dsDNA, one strand shown
ELF4, sequence (Q99607 whole entry): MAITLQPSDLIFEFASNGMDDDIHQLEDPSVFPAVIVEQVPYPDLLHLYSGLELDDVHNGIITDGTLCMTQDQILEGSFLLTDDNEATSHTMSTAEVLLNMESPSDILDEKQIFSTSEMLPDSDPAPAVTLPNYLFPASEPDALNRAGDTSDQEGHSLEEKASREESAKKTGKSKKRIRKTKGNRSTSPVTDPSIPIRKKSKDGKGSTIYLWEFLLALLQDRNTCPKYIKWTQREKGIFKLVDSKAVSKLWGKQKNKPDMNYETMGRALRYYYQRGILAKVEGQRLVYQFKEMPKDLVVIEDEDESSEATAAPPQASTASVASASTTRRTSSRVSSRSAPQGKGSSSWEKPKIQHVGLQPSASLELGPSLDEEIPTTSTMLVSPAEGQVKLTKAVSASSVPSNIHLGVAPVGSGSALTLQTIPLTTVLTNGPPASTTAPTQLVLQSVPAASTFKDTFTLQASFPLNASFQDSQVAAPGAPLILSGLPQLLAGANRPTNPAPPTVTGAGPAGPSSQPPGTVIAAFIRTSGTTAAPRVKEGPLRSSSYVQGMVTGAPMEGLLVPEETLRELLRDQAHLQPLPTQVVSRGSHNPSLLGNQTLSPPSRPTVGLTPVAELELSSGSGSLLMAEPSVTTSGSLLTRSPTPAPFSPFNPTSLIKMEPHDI
In short: as §1

ELK4 = target: T9, ELK4 (Homo sapiens, UniProt P28324-2 1-405); settings: protein: recombinant; tags: N-terminal GST; dsDNA, one strand shown
T9 sequence: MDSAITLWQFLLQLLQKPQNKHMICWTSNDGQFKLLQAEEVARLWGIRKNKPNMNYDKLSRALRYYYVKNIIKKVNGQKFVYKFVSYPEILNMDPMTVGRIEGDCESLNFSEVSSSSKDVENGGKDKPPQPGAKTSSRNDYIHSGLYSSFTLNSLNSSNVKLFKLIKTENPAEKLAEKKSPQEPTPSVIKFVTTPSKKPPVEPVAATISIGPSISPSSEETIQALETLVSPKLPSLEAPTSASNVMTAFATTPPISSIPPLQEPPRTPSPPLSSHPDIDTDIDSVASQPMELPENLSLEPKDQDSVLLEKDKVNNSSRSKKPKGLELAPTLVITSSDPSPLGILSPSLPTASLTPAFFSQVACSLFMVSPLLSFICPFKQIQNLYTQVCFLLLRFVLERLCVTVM
In short: as §1

ETV2 = target: T10, ETV2 (Homo sapiens, UniProt O00321 1-342); settings: protein: recombinant; tags: N-terminal GST; dsDNA, one strand shown
T10 sequence: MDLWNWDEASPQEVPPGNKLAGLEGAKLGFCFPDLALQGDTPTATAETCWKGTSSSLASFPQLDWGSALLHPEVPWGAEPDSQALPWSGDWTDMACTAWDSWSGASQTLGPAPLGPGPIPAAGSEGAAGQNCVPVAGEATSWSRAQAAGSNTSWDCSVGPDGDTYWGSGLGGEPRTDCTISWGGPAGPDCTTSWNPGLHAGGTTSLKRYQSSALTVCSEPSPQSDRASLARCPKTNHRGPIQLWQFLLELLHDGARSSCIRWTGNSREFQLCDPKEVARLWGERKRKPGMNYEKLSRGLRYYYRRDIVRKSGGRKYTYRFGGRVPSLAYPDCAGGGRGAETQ
In short: as §1

ELF3 = target: T11, ELF3 (Homo sapiens, UniProt P78545 1-371); settings: protein: recombinant; tags: N-terminal GST; dsDNA, one strand shown
T11 sequence: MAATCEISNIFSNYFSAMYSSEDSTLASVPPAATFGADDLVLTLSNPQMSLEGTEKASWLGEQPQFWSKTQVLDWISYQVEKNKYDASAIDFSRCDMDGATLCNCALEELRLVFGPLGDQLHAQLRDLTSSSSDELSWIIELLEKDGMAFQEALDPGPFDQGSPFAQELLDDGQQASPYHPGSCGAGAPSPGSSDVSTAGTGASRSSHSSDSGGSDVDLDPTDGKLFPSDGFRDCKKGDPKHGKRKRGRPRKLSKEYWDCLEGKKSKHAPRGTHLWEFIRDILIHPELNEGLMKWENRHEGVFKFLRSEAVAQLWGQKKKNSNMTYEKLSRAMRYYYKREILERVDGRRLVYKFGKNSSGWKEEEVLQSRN
In short: as §1

CRX = CRX (Homo sapiens, UniProt O43186 1-299); settings: protein: recombinant; tags: N-terminal GST; dsDNA, one strand shown
CRX, sequence (O43186 whole entry): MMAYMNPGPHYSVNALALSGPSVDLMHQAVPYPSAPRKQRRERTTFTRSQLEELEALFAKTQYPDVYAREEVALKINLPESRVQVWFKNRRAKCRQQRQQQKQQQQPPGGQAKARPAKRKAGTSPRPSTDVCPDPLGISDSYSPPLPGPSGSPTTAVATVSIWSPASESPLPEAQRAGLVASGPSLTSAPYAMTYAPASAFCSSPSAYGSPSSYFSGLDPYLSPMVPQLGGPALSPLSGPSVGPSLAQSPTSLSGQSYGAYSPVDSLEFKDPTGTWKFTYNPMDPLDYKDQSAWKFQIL
In short: as §1

ETV1 = ETV1 (Homo sapiens, UniProt P50549 1-477); settings: protein: recombinant; tags: N-terminal GST; dsDNA, one strand shown
ETV1, sequence (P50549 whole entry): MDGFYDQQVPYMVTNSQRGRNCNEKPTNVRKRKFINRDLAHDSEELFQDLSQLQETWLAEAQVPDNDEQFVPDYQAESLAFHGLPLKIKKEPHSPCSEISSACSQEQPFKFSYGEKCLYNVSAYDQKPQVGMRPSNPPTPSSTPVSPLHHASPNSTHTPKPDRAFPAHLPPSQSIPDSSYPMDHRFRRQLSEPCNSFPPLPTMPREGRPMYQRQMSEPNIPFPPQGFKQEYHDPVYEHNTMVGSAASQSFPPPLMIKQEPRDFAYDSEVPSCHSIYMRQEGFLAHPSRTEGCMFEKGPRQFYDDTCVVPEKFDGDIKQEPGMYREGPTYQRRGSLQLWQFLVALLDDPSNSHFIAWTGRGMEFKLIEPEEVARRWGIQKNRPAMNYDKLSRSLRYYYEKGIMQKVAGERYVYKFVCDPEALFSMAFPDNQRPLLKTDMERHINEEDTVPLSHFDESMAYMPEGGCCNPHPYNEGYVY
In short: as §1

## CCTCAT
FLI1
  binding signal: 1.35 fold enrichment (6-mer frequency, TF over GST control)
ELK1
  binding signal: 1.3 fold enrichment (6-mer frequency, TF over GST control)
GABPA
  binding signal: 1.34 fold enrichment (6-mer frequency, TF over GST control)
ERG
  binding signal: 1.34 fold enrichment (6-mer frequency, TF over GST control)
ELF1
  binding signal: 1.35 fold enrichment (6-mer frequency, TF over GST control)
EHF
  binding signal: 1.39 fold enrichment (6-mer frequency, TF over GST control)
SPI1
  binding signal: 1.67 fold enrichment (6-mer frequency, TF over GST control)
SPIB
  binding signal: 1.33 fold enrichment (6-mer frequency, TF over GST control)
ELK3
  binding signal: 1.23 fold enrichment (6-mer frequency, TF over GST control)
FEV
  binding signal: 1.26 fold enrichment (6-mer frequency, TF over GST control)
ETV5
  binding signal: 1.31 fold enrichment (6-mer frequency, TF over GST control)
HSF1
  binding signal: 1.08 fold enrichment (6-mer frequency, TF over GST control)
SPIC
  binding signal: 1.45 fold enrichment (6-mer frequency, TF over GST control)
ELF4
  binding signal: 1.39 fold enrichment (6-mer frequency, TF over GST control)
ELK4
  binding signal: 1.3 fold enrichment (6-mer frequency, TF over GST control)
ETV2
  binding signal: 1.1 fold enrichment (6-mer frequency, TF over GST control)
ELF3
  binding signal: 1.27 fold enrichment (6-mer frequency, TF over GST control)
CRX
  binding signal: 1.1 fold enrichment (6-mer frequency, TF over GST control)
ETV1
  binding signal: 1.37 fold enrichment (6-mer frequency, TF over GST control)
